PubChem BioAssay (NCI)
About 83,000 compounds went through this panel and 20% of them were active in at least one assay; those are over-represented in the sample as a whole.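 Plates (96-well) were seeded with cells, treated with compound at one concentration, and incubated for 48 hours before percent growth was determined.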 Unmarked numbers belong to inactive results. Calls of active or inactive are those of the source. The calls were made as follows: active = growth percent below 10; inactive = the rest.

Test system: HS 578T breast
Assay: NCI-60 one-dose screen, 48 h (100 = growth as untreated, 0 = no growth, -100 = all killed)
Settings: 10 µM

For Cc1cc(NC(=O)c2ccc(C)c(Nc3nccc(-c4cccnc4)n3)c2)cc(-n2cnc(C)c2)c1, the growth was 5.73% (active).
With Cc1ccc(C2=NN(c3ccc(S(C)(=O)=O)cc3)C(=O)CC2)cc1 the growth was -1.17% (active).
In the case of CCc1ccc(C2=NN(c3ccc(S(C)(=O)=O)cc3)C(=O)CC2)cc1, the growth is reported as -0.675% (active).

Compared with c1cncc(-c2csc(-c3c[nH]c4ccccc34)n2)c1, c1cnc2[nH]cc(-c3nc(-c4ccsc4)cs3)c2c1 is lower in growth: 90.6% for the first, 87.5% for the second.

First: Cc1ccc(NC(=S)NNC(=S)Nc2ccc(C)cc2)cc1
Second: Nc1ccccc1NC(=O)c1ccc(CCCC(=O)Nc2ccc(C3CC3N)cc2)cc1 (configuration not stated)
The growth of the first is higher: 78.4% for the first, 36.7% for the second.

Going from COc1ccc(-c2nn(-c3cccc(Cl)c3)cc2/C=C2\NC(=S)N(c3ccc(Cl)cc3)C2=O)cc1 to COc1ccc(-c2nn(-c3cccc(Cl)c3)cc2-c2c(C#N)c(=O)n3[nH]c(-c4ccc(C)cc4)nc3c2C#N)cc1, the growth rises from 25.8% to 43.4%.

First: O=C1NC(=O)c2c(CCCSc3nc4ccccc4c(=O)n3CCc3ccccc3)cccc21
Second: Cc1c2cnccc2c(C)c2c1oc1ccccc12
The growth of the first is higher: 74.1% for the first, 53.7% for the second.

Going from CCOC(=O)c1sc2ncnc(Nc3ccc4c(cnn4C(=O)Nc4ccc(C)c(Cl)c4)c3)c2c1C to Cc1c(O)c(=O)ccn1C1CCC(CC2CCC(n3ccc(=O)c(O)c3C)CC2)CC1 (configuration not stated), the growth falls from 112% to 21.9%.

Test system: NCI/ADR-RES ovarian
Assay: as above
Settings: 10 µM

Compared with COc1ccc2nc(Cl)c(Cn3nnc(Cc4ccccc4)n3)cc2c1, Clc1nc2ccccc2cc1Cn1nnc(Cc2ccccc2)n1 is higher in growth: 20.1% for the first, 52.1% for the second.

Compared with COc1ccc(-c2cc(-c3cc(OC)ccc3OC)nc(N)c2C#N)cc1, N#Cc1c(-c2ccc(Cl)cc2)cc(-c2cc(O)ccc2O)nc1N is higher in growth: 52.4% for the first, 65.3% for the second.

Going from COc1ccc(-c2nn(-c3cccc(Cl)c3)cc2-c2cc(-c3ccccc3)nc(N)n2)cc1 to COc1ccc(-c2nn(-c3cccc(Cl)c3)cc2-c2c(C#N)c(=O)n3[nH]c(-c4ccccc4)nc3c2C#N)cc1, the growth rises from 53.3% to 93%.

Going from COc1ccccc1-n1c(-c2sc(NC(C)=O)nc2C)n[nH]c1=S to COc1cc(-c2ccc[nH]2)[nH]c1/C=C1\N=C(C)C(C(=O)NC(C)C)=C1C, the growth falls from 106% to 17.6%.

Compared with COc1cc2c3c(n(C4CCN(C)CC4)c(=O)c2cc1OC)-c1cc2c(cc1C3=O)OCO2, COc1cc2c3c(n([C@@H]4CCOC4)c(=O)c2cc1OC)-c1cc2c(cc1C3=O)OCO2 is lower in growth: 64% for the first, 30.1% for the second.

First: Fc1ccc2[nH]cc(-c3nc(-c4ccsc4)cs3)c2c1
Second: Nc1nc(-c2cccnc2)nc2c1sc(=S)n2-c1ccccc1
The growth of the first is lower: 80.8% for the first, 93.1% for the second.

Going from CCn1c2ccc(O)cc2c2c(C)c3c[n+](C)ccc3c(C)c21 to Cc1c2c[n+](C(C)C)ccc2c(C)c2c1[nH]c1ccccc12, the growth rises from 81% to 97.9%.

First: CC[C@H]1OC(=O)[C@H](C)[C@@H](O[C@H]2C[C@@](C)(OC)[C@@H](O)[C@H](C)O2)[C@H](C)[C@@H](O[C@@H]2O[C@H](C)C[C@H](N(C)C)[C@H]2O)[C@](C)(OC)C/C(C)=C2/O[C@@]1(C)C=C2C
Second: CC(C)(C)OC(=O)N1CCc2c(sc3ncnc(N/N=C/c4cccc(Br)c4)c23)C1
The growth of the first is higher: 65.4% for the first, 42.1% for the second.

Going from CN1CCc2c(sc3nc4n(-c5ccc(Cl)cc5)cnn4c(=O)c23)C1 to O=C(CCCCNC(=O)c1nc(-c2ccccc2)n(-c2ccccc2)n1)NO, the growth falls from 104% to 87.6%.

C=C/C(C)=C/C[C@]1(C)[C@H](C)[C@@H](OC(=O)CCC)[C@H](O)[C@@]23C(=C[C@H](OC)C[C@@H]12)[C@@H](OC(=O)CCC)O[C@H]3OC(C)=O was tested, and the growth was -20.4% (active).
With COc1ccc(-c2nn(-c3cccc(Cl)c3)cc2C=C(C#N)C#N)cc1 the growth was 2.52% (active).
With COc1ccc(-c2cc(-c3ccccc3)nc(SCCCCCCC(=O)NO)n2)cc1 the growth was 9.46% (active).
With Cc1c2cnccc2c(C)c2c1c1cc(O)ccc1n2C(C)C the growth was 1.26% (active).
For CC(C)(C)OC(=O)CN1CCc2c(sc3ncnc(N/N=C/c4cccc5ccccc45)c23)C1, the growth was 7.91% (active).
In the case of O=C(CCCSc1nc(-c2ccc(Cl)cc2)cc(-c2ccc(Cl)cc2)n1)NO, the growth is reported as -28.7% (active).
